Bm FixLJ act = activators of Burkholderia fixLJ two-component system; B. multivorans fixK-promoter GFP reporter, 18 h; active compounds read high; z-score (test concentration not listed); hit rate 0.3% among 29,000;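 active = replicate mean overnight rise in green fluorescent reporter signal, 3 or more SD over negative controls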
Numbers without * were called inactive. Shown is part of a subset that was picked to be rich in hits.

SMILES	Bm FixLJ act
CCOC(=O)N1CCN(c2ncc3c(n2)CC(c2ccc(Cl)cc2)CC3=O)CC1 (stereo unspecified)	-0.91
COc1ccccc1CCNC(=O)CCc1c(C)c2cc3c(C)c(C)oc3cc2oc1=O	0.85
O=C(Cc1cn2ccsc2n1)NC1COCC1Cc1ccncc1 (stereo unspecified)	0.39
CC(=O)c1ccc(NC(=O)C2CCCN(S(=O)(=O)c3ccc(Br)s3)C2)cc1 (stereo unspecified)	3.2*
COc1ncc(C(=O)N2CCCC(c3[nH]ncc3-c3ccccc3)C2)cn1 (stereo unspecified)	0.38
Cc1ccccc1OCCn1c(CCNC(=O)C(C)(C)C)nc2ccccc21	-2
CCOc1ccc(OCC)c(S(=O)(=O)N2CCN(c3cccc(C)c3C)CC2)c1	3.4*
CC(C)c1ccc(NC(=O)Cn2c(=O)oc3cc(S(=O)(=O)N4CCCC4)ccc32)cc1	-1.8
Brc1ccc(-n2nc(-c3ccccc3)c3cnc4cc5c(cc4c32)OCO5)cc1	1
CN(C)CCNC(=O)c1ccc2c(c1)N(Cc1c(F)cccc1Cl)C(=O)c1ccccc1S2	-2.6
CN(Cc1ccccc1)C(=O)CSc1c2c(nc3ccc(Cl)cc13)CCCC2	0.91
CCCCNc1cc(NC2CCCCC2)c2c3c(onc13)-c1ccccc1C2=O	4.2*
COc1ccc(NC(=O)CC2C(=O)N(c3ccccc3)C(=O)N2CCC2=CCCCC2)cc1 (stereo unspecified)	-1.8
O=C(Nc1ccc(Br)cc1)c1cc(-c2cccs2)nc2ccccc12	-2.2
COc1cccc(-c2nc(SCC(=O)NCC3CCCO3)c(-c3ccc(F)cc3)[nH]2)c1 (stereo unspecified)	1.2
COc1ccc(-n2cnnc2)cc1NC(=O)Cc1cccc(F)c1F	-2.2
Cc1ccccc1Cn1c2ccccc2c2cnn(CC(=O)N3CCC(C)CC3)c(=O)c21	-2.8
CC1CCN(C(=O)Cn2ncc3c4ccccc4n(Cc4ccc(Cl)cc4)c3c2=O)CC1	7.3*
CCc1ccc(OCC(=O)Nc2c(C(=O)c3ccccc3)oc3ccccc23)cc1	-1.9
O=C1c2ccccc2-c2onc3c(NCCO)cc(NC4CCCCC4)c1c23	-1.7
Cc1ccc2oc(C(=O)Nc3c(C(=O)c4ccc(C)c(F)c4)oc4ccccc34)cc(=O)c2c1	-1.4
CCOc1ccccc1NC(=O)CCCc1nc(-c2ccccc2Cl)no1	-4.6
N#C/C(=C\c1ccc(Cl)cc1)c1nc2ccccc2[nH]1	0.71
Cc1ccc(-c2nn(-c3ccccc3)c3c2cnc2ccccc23)cc1C	-2.4
COc1ccc(C)cc1NC(=O)c1ccc2c(SCC(=O)O)c3c(nc2c1)CCCC3	0.49
SMILES	Bm FixLJ act
N#C/C(=C\c1ccc(-c2ccccc2C(=O)O)o1)c1nc2ccccc2[nH]1	-1.6
Cc1ccc(NC(=O)c2oc3ccccc3c2NC(=O)Cc2ccccc2)cc1	-0.81
COc1ccc(OC)c(Nc2nc3ccccc3nc2-n2nc(C)cc2C)c1	-0.33
CC(C)c1ccc(NC(=O)C2(C)Cc3ccccc3C(=O)O2)cc1 (stereo unspecified)	-2.5
Cc1cc(C)c(S(=O)(=O)Nc2ccc3oc4c(c3c2)C(=O)CC(C)(C)C4)cc1C	-0.38
CCN(CC)CCNC(=O)Cn1ncc2c3ccccc3n(Cc3ccc(Cl)cc3)c2c1=O	3.5*
COc1ccc(OCC(=O)NC(Cc2c[nH]c3ccccc23)C(=O)O)cc1 (stereo unspecified)	-0.49
Cc1ccc2nc(Nc3cccc(Cl)c3C)c(-n3nc(C)cc3C)nc2c1	0.62
CCN(CC)S(=O)(=O)c1ccc2oc(C(=O)NCc3ccccc3OC)c(C)c2c1	1.7
Cn1cnnc1CCC(=O)N(Cc1cnn(-c2ccccc2)c1)C1CC1	-1.5
CCc1ccc2ncc3c(-c4ccccc4)nn(-c4ccccc4)c3c2c1	3.3*
Cc1cccc(N2CCN(S(=O)(=O)c3cc(Cl)ccc3Cl)CC2)c1C	0.22
CCC(C)n1c(=N)c(S(=O)(=O)c2ccccc2)cc2c(=O)n3ccccc3nc21 (stereo unspecified)	-2.8
COc1ccc(S(=O)(=O)N2CCN(c3cccc(C)c3C)CC2)c2ccccc12	-0.15
COc1ccc(-n2c(C)c(C(C)=O)c3cc(OC(=O)c4ccc(C)cc4)ccc32)cc1	-1.9
NC(=O)c1cccnc1	-1.7
CC(CN1c2ccccc2Sc2ccccc21)N(C)C (stereo unspecified)	-1.4
CCOC(=O)c1c(NC(=O)c2ccc(F)cc2)sc2c1CCC(CC)C2 (stereo unspecified)	-0.51
CC(=O)c1ccc(N2CCN(C(=O)C3CCCN(S(=O)(=O)c4ccc(Br)s4)C3)CC2)cc1 (stereo unspecified)	-1.1
Cc1cc(C)c(Cn2c3ccccc3c3cnn(CC(=O)NCc4cccs4)c(=O)c32)c(C)c1	-0.87
CCCCN(CC)CCCNC(=O)Cn1ncc2c3ccccc3n(Cc3ccccc3F)c2c1=O	-1.6
CCOc1ccc(NC(=O)CC2C(=O)N(c3cccc(C)c3)C(=O)N2CCC2=CCCCC2)cc1 (stereo unspecified)	3*
COc1ccccc1Nc1nc2ccc(Cl)cc2nc1-n1nc(C)cc1C	3.2*
O=C(CC1C(=O)N(c2ccccc2)C(=O)N1CCC1=CCCCC1)Nc1ccc(F)cc1 (stereo unspecified)	1.1
N#C/C(=C\c1ccc(-c2ccc(F)cc2F)o1)c1nc2ccccc2[nH]1	14*
SMILES	Bm FixLJ act
CCNc1cc(N2CCN(C3CCCCC3)CC2)c2noc3c2c1C(=O)c1ccccc1-3	-1.1
COc1ccc(-n2nc3cc(C)c(NC(=O)COc4cccc(C)c4)cc3n2)cc1	-0.76
O=C(NCc1cccc(Cl)c1)c1ccc2c(Cl)c3c(nc2c1)CCCC3	0.43
Cn1c2ccccc2c2cnn(CC(=O)NCc3ccc(Cl)cc3)c(=O)c21	-1.9
CCN1CCOC(=O)C1CC(=O)Nc1cc(Cl)ccc1C (stereo unspecified)	-0.38
CCCc1nnc(N2CCN(c3ccccc3OCC)CC2)o1	-1.6
COc1ccccc1CNC(=O)c1cc2sccc2n1Cc1ccc(F)cc1	2.6
Cn1ncc2c(N)nc(N3CCCC(OCc4ccccn4)C3)nc21 (stereo unspecified)	-1.8
COc1ccccc1CNC(=O)CCc1c(C)c2ccc(OC)c(C)c2oc1=O	-1.9
CCc1ccc2occ(CC(=O)Nc3ccc(C)c(C)c3)c2c1	3.4*
CCc1ccc2occ(CC(=O)Nc3nnc(SC)s3)c2c1	-0.26
COc1ccccc1CNC(=O)CCc1c(C)c2cc3c(C)c(C)oc3cc2oc1=O	3.5*
CCC(C)n1c(=N)c(S(=O)(=O)c2ccc(C)cc2)cc2c(=O)n3cc(C)ccc3nc21 (stereo unspecified)	5.7*
COc1ccc(NC(=O)c2sc3nc4c(cc3c2N)CCCCCC4)cc1Cl	-1.1
O=C(Cc1ccccc1)Nc1c(C(=O)c2ccccc2)oc2ccccc12	3.1*
CN1CCN(C(=O)Cn2ncc3c4ccccc4n(Cc4ccc(Cl)cc4)c3c2=O)CC1	1.2
O=C(c1cc(C2CC2)[nH]n1)N1CCc2c(nc(-c3ccncc3)[nH]c2=O)C1	-0.29
Cc1ccc(NC(=O)Cc2coc3ccc(C(C)C)cc23)cc1Cl	-1.6
Cc1cc(NC(=O)C2CCCN(S(=O)(=O)c3ccc(Br)s3)C2)ccc1Br (stereo unspecified)	-1.1
Cc1nc(SCc2cccc(Cl)c2)nc2c1CCCC2	3*
CCCCCn1c(=N)c(S(=O)(=O)c2ccc(C)cc2)cc2c(=O)n3cc(C)ccc3nc21	-1.4
CCCCN(CC)CCCNC(=O)Cn1ncc2c3ccccc3n(C)c2c1=O	-1.8
O=C(Cn1ncc2c3ccccc3n(Cc3ccc(Cl)cc3)c2c1=O)NCc1cccs1	8.2*
